A selection: hits, their analogues and other compounds. The true share with any hit is near 3.5%.
TEAD-YAP inh: TEAD-YAP interaction inhibition; HEK-TIYL cells, TEAD-Gal4/YAP UAS-luciferase luminescence; inhibition, % at 9.12 µM; hit rate 1.4% among 640,000; AID 1259422; in the data active = inhibition above about 32%;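 note: 0% = median of test compound wells and 100% = reference inhibitor wells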
FBW7 act: activators of human E3 ligase FBW7; Q969H0; AlphaScreen FBW7–phospho-cyclin E peptide binding, activator screen; normalized activity (activation), % at 26.1 µM; hit rate 0.13% among 650,000; AID 1259310; in the data active = normalized activity above about 1.9%;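 note: purified mutant Fbw7 with reduced substrate affinity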
MITF primary: blocks human microphthalmia-associated transcription factor. O75030. AlphaScreen MITF homodimerization, bead proximity signal. inhibition, % at 2.6 µM. hit rate 0.91% among 650,000. AID 1259374; in the data active = inhibition above about 50%;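 note: 0% = vehicle wells with protein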
GPR151 ag: activators of human GPR151. Q8TDV0. PathHunter beta-arrestin GPR151 cells, luminescence. activation, % at 11.2 µM. hit rate 1% among 650,000. AID 1508602; in the data active = activation above about 4.9%;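 note: 0% = median of compound wells and 100% = cells with positive control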
Target sequence (Q8TDV0 whole entry, looked up): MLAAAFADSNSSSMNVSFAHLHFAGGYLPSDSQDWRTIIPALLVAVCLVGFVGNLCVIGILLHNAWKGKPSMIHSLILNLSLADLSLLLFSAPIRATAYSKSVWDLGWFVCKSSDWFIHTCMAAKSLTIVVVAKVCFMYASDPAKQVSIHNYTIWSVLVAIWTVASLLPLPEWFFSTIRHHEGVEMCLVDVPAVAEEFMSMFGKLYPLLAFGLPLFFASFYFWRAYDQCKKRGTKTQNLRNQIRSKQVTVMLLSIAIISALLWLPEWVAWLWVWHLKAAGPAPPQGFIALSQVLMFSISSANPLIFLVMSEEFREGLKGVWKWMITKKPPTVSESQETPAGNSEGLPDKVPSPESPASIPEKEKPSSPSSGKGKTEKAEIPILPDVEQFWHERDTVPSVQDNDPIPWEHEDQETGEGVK
MITF inh conf: human MITF inhibition, confirmation; shares compounds with MITF primary; AlphaScreen MITF homodimerization, biotin/His-MITF beads; inhibition, % at 2.6 µM; hit rate 16% among 4,700; AID 1259372;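 active = inhibition above a cutoff derived from the DMSO control wells, cut at about 28% in these data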;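 note: 0% = MITF dimer wells with DMSO only; inhibitors lower the bead chemiluminescence by keeping MITF from dimerizing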
AS interf DR: counter-screen: compounds optically interfering with AlphaScreen; shares compounds with MITF primary; IC50, µM; AlphaScreen optical interference counterscreen, cell-free; hit rate 6% among 480; call rule not given here
AlphaScreen intf2: optically interferes with AlphaScreen signal; shares compounds with MITF primary; LysRS AlphaScreen counterscreen, signal interference, triplicate; inhibition, % at 2.6 µM; hit rate 7.6% among 4,700;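 active = inhibition above a cutoff derived from the DMSO control wells, cut at about 30% in these data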
Starred values were filed as active, the others as inactive; / = no result shown.

SMILES	TEAD-YAP inh	FBW7 act	MITF primary	GPR151 ag	MITF inh conf	AlphaScreen intf2	others
CC(C)N1CCN(Cc2ccccc2[N+](=O)[O-])CC1	-6.1	0.2	62.9*	1.2	9.8	13.8
CCN(CC)S(=O)(=O)c1ccc(NC(=O)CCc2nc(C3=CCN(C)CC3)no2)cc1	12.0	-0.1	82.8*	-1.6	94.1*	65.8*
COc1ccc(CN2CCN(C(=O)COc3ccc(Cl)cc3)CC2)cc1	4.5	-0.1	58.0*	0.1	14.3	16.6
CCN1CCN(C(=O)COc2cccc(Br)c2)CC1	-8.3	0.0	-8.2	1.7	/	/
COc1cccc(CN2CCN(Cc3ccc(Cl)cc3)CC2)c1	-19.2	0.0	79.2*	3.5	17.3	17.1
Cc1ccccc1CN1CCN(Cc2ccc3c(c2)OCO3)CC1	11.9	-0.1	57.6*	0.0	2.1	3.8
CC(Oc1cccc(Cl)c1)C(=O)O (centres undefined)	-8.7	0.0	-54.3	1.8	/	/
CN(C)c1nc(CN2CC[C@@H]3CCCC[C@H]3C2)nc2ccccc12	9.9	0.1	3.2	-1.0	/	/
C=CCc1ccccc1OCCOc1ccc(C=C2C(=O)NC(=O)NC2=O)cc1OC	-7.9	-0.7	-4.7	0.1	/	/
CCN1C(=O)NC(=O)/C(=C\c2cn(CC(=O)N3CCCCC3C)c3ccccc23)C1=O (centres undefined)	-14.1	-0.8	3.7	-2.3	/	/
Cc1c(/C=N/O)c2ccccc2n1C	-8.5	-0.4	-1.4	-0.5	/	/
CCc1ccc(CN2CCN(Cc3cccc(Cl)c3)CC2)cc1	4.0	0.1	63.6*	1.5	-5.4	-2.9
CCC(C)N1CCN(C(=O)COc2ccc(C)cc2)CC1 (centres undefined)	7.6	0.1	54.3*	-1.2	10.0	15.7
O=[N+]([O-])c1ccc(N2CCN(Cc3cc(F)ccc3F)CC2)cc1	0.1	0.1	57.6*	-1.3	1.0	4.8
CCC(CC)N1CCN(Cc2cccc(OC)c2)CC1	-2.4	-0.1	73.1*	1.9	6.2	12.4
Cc1ccccc1CN1CCN(Cc2ccccc2[N+](=O)[O-])CC1	-7.0	-0.3	60.8*	0.2	2.4	-2.8
COc1ccc(N2CCN(C3CCCN(C(=O)Cc4cccs4)C3)CC2)cc1 (centres undefined)	11.7	0.0	2.6	0.2	/	/
COc1cc(N2CCOCC2)ccc1/C=C1\C(=O)NC(=O)N(Cc2cccs2)C1=O	9.2	-0.4	1.8	-0.7	/	/
N#CC1=C(N)Oc2cc(O)ccc2C1c1ccc2c(c1)OCO2 (centres undefined)	4.7	-0.1	5.0	0.6	/	/
O=[N+]([O-])c1ccc(NCCc2ccccn2)c2ccncc12	-1.0	-0.2	-1.5	-0.3	/	/
C[C@@H]1NC(=O)[C@H]2CN(Cc3cccc4cccnc34)CCN2C1=O	-2.0	0.2	15.9	0.3	/	/
CCC(C)N1CCN(C(=O)COc2cccc(C)c2)CC1 (centres undefined)	-10.1	-0.2	44.0	1.7	/	/
CNc1ccc([N+](=O)[O-])c2cccnc12	-7.1	-0.4	15.9	0.2	/	/
O=C1[C@@H]2C[C@@H](O)CN2C(=O)[C@H]2CN(Cc3ccccn3)CCN12	5.2	-0.1	10.7	0.3	/	/
Fc1cccc(CCNCc2ccccn2)c1	-8.3	-1.1	62.0*	0.3	-5.3	5.5
SMILES	TEAD-YAP inh	FBW7 act	MITF primary	GPR151 ag	MITF inh conf	AlphaScreen intf2	others
CCN1CCN(Cc2ccc(Cl)c(Cl)c2)CC1	0.9	-0.2	-12.6	0.7	/	/
Cc1ccc(CN2CCN(Cc3ccc(Cl)cc3)CC2)cc1	-7.4	-0.1	83.5*	-0.7	-5.8	-4.6
Cc1cccc(OCC(=O)N2CCN(Cc3ccccc3Cl)CC2)c1	5.4	0.0	66.4*	-0.3	10.5	20.7
CCOP(=O)(OCC)SCc1ccccc1	-8.6	0.2	53.3*	-0.8	2.5	8.6
CC(C)N1CCN(Cc2ccco2)CC1	-2.0	0.0	61.6*	1.1	6.6	-2.9
O=[N+]([O-])c1ccc(CN2CCN(Cc3ccccc3)CC2)cc1	-2.9	-0.1	57.2*	-0.8	2.6	11.3
Fc1ccc(CN2CCN(Cc3cccc(Cl)c3)CC2)cc1	-0.9	0.0	68.2*	-0.2	-3.5	-2.0
Cc1ccc(C)c(CN2CCN(C)CC2)c1	3.7	0.5	62.3*	0.5	2.2	3.8
NC(=O)OCCCc1ccccc1	-9.8	0.0	-3.8	1.6	/	/
Cc1cccc(OCC(=O)N2CCN(Cc3cccc(Br)c3)CC2)c1	-0.1	0.0	61.2*	-0.6	35.0*	15.6	AS interf DR=>6.48
Cc1ccc2c(c1)C1CN(C)CCC1N2C=O (centres undefined)	-0.5	0.2	13.0	0.1	/	/
CCOC(=O)c1cccc(NC(=O)CCc2nc(C3=CCN(C)CC3)no2)c1	11.6	1.3	8.6	2.3	/	/
Cc1ccc(OCC(=O)N2CCN(Cc3ccc(Br)cc3)CC2)cc1	4.5	-0.1	70.3*	1.3	15.5	19.2
CCc1nnc(NC(=O)CCc2nc(C3=CCN(C)CC3)no2)s1	3.3	1.0	58.3*	0.3	59.7*	39.0*
Cc1cc(-n2c(/C=C/c3ccccc3)nc3ccccc3c2=O)ccc1Br	3.0	-0.1	-2.0	1.8	/	/
Cc1ccc(CN2CCN(Cc3ccccc3C)CC2)cc1	13.8	0.1	55.8*	0.0	-11.7	-4.8
O=[N+]([O-])c1c(Br)ccc2c1no[n+]2[O-]	-9.8	-0.3	90.5*	0.1	79.9*	5.4	AS interf DR=>9.09
COC1=CC(=O)O[C@@H](CCc2ccc3c(c2)OCO3)C1	11.8	0.5	20.8	2.0	/	/
Brc1ccccc1CN1CCN(Cc2ccc3c(c2)OCO3)CC1	4.0	-0.2	60.2*	-0.6	4.1	9.9
CCOc1cccc(OCC)c2c(C)[n+](C)c(C)c1-2	-34.0	0.0	73.5*	-0.4	79.3*	3.4	AS interf DR=>5.15
CN1C(C(=O)c2ccccc2)C1c1ccc([N+](=O)[O-])cc1 (centres undefined)	2.4	0.7	24.8	0.7	/	/
O=c1[nH]c(=S)n(Cc2ccco2)c(O)c1C=NCc1cccs1	-2.6	0.1	19.3	0.1	/	/
CCC(C)N1CCN(Cc2cccc(Br)c2)CC1 (centres undefined)	9.2	-0.2	73.4*	1.5	8.3	14.7
CC(C)N1CCN(Cc2cccc(F)c2)CC1	2.1	0.0	61.5*	2.2	-9.5	-12.0
CCN1CCN(c2ncnc3sc(C)cc23)CC1	-7.3	-0.1	-1.8	1.5	/	/
SMILES	TEAD-YAP inh	FBW7 act	MITF primary	GPR151 ag	MITF inh conf	AlphaScreen intf2	others
CC1(c2ccccc2)CCN2CCC(C)(c3ccccc3)c3cc([N+](=O)[O-])cc1c32 (centres undefined)	10.2	0.1	-2.9	-0.2	/	/
Cc1ccc(C2=CCN(CC(=O)NC3CCCC3)CC2)o1	9.7	0.3	11.3	0.0	/	/
CN1CCC2(CC1)CC(=O)c1cc(O)ccc1O2	4.8	0.1	5.9	3.3	/	/
Cc1ccc(/C=C2\C(=O)NC(=S)N(c3cccc(F)c3)C2=O)o1	0.1	0.0	11.7	2.1	/	/
Fc1ccccc1CNCCc1ccc2c(c1)OCO2	-7.8	0.0	15.5	-1.0	/	/
CCCCOc1ccc(C(=O)OCCCN(CC)CC)c(O)c1	11.0	0.0	-15.5	-0.7	/	/
CN1CCN(Cc2ccc(Cl)cc2)CC1CCO (centres undefined)	7.2	0.0	11.8	-0.2	/	/
O=[N+]([O-])c1ccccc1CN1CCN(Cc2ccccc2F)CC1	-8.2	0.1	66.9*	-0.1	3.0	1.1

Source: PubChem BioAssay (The Scripps Research Institute Molecular Screening Center)
